TCR activator: Activators of T cell receptors: qHTS campaign; primary human leukocytes, anti-CD3, IL-2 HTRF, 48 h; 330,000 tested, under 10 active; AID 504894, 2011; Potency, µM (titrated, usually from 9.22 µM), for the others: at the highest dose activation of IL-2 secretion, usual class: activators; further: % of control where 0% means no effect
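Primary human leukocytes receive a-CD3 beads and test compound and are incubated 48 hr. Secreted IL-2 is then assayed by HTRF, measuring 665nm acceptor emission after 320nm excitation of the europium donor.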
GLS inhibitor: qHTS for Inhibitors of Glutaminase (GLS) | GLS enzymatic activity, qHTS titration | Glutaminase kidney isoform, mitochondrial (Homo sapiens), O94925 | actives 0.21% (n = 410,000) | Potency, µM (highest dose often 45.5 µM), for inactives: at the top dose activity change, negative = inhibition, usual class: inhibitors; further: potency means the concentration at half of the fitted maximal effect; on the % scale 0 is the no-effect control and ±100 the full control effect
Target sequence (O94925 whole entry, looked up, canonical isoform): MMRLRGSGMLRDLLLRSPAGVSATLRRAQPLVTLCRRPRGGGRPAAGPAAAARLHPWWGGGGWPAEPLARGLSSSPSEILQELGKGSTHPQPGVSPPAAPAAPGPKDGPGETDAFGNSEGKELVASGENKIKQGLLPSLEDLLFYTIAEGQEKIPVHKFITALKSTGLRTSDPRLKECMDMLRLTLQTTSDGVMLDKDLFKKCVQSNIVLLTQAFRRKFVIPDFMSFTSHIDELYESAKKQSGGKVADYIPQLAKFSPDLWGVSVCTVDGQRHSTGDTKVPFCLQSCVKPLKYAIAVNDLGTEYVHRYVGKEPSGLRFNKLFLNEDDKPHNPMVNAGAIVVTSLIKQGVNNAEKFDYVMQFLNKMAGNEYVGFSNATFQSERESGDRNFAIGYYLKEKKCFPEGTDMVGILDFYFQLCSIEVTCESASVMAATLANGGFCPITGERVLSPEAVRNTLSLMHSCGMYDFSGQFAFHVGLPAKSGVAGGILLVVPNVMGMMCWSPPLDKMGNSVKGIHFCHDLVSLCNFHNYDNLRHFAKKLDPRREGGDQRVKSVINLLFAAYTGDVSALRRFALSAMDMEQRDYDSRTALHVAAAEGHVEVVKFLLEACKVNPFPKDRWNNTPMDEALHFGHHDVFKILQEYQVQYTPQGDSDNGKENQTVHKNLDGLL
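Read-out is an Amplex red fluorescence increase coupled through glutamate oxidase and HRP, measured before and after 30 min room-temperature incubation. hKGA is in 45 mM KH2PO4 (pH 8.2) with 0.02% Tween-20; glutamine added as 1mM solution.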
TSHR antagonist: Antagonists of the Thyroid Stimulating Hormone Receptor: HTS campaign; actives 0.2% (n = 330,000); activity change, negative = inhibition, % at 11.5 µM; Thyrotropin receptor (Homo sapiens), P16473; TSHR-expressing cells, TSH-stimulated cAMP HTRF, 2 h; hits give low values;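 active means activity change below a set negative limit, meaning inhibition stronger than a set level, cut at about -70% in these data; inconclusive means activity change between two set negative limits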; further: on the % scale 0 is the no-effect control and ±100 the full control effect
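Read-out is FRET at 665 nm (cryptate excitation 337 nm) from a cryptate-tagged anti-cAMP antibody, competed by cell cAMP against cAMP-d2. Compounds are tested on freshly harvested TSHR cells challenged with 4nM TSH (EC80) for 2 hours at 37 deg C.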
N370S GC mod: qHTS Assay for Inhibitors and Activators of N370S glucocerebrosidase as a Potential Chaperone Treatment of Gaucher Disease | Lysosomal acid glucosylceramidase (Homo sapiens), P04062 | N370S GC spleen homogenate, 4MU-glucoside fluorescence | Potency, µM (titrated, usually from 59.4 µM), inactives show top-dose activity change, negative = inhibition, hits mostly inhibitors | actives 0.092% (n = 330,000);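 further: potency means the concentration at half of the fitted maximal effect; 0% = full enzyme activity and -100% = no enzyme basal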
p53 reactivation: qHTS assay for re-activators of p53 using a Luc reporter; H1299 p53-A138V BP100-luciferase reporter, luminescence, 24 h; actives 0.063% (n = 320,000); AID 504706, 2011; Potency, µM (series often up to 92.2 µM), inactives show at the highest dose activity change, positive = activation, hits mostly activators; further: potency means the concentration at half of the fitted maximal effect; % of control where 0% means no effect; nearly all actives have a fitted effect of over 45% in size
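p53-null H1299 cells stably carrying temperature-sensitive p53-A138V and a BP100-luciferase reporter were pinned with compounds (4-point, 1:5 series) and held 24 hrs at 37 deg C. Luminescence was read 10 min after detection reagent.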
BRCA1 expr act: qHTS Assay to Identify Small Molecule Activators of BRCA1 Expression | MCF7-BRCA1-FFLuc reporter, luminescence, 48 h; response scale: scaled: vehicle 0%, 10 µM genistein 100% | Potency, µM (titrated, usually from 46.1 µM), for the others: top-dose activation, most hits filed as activators | actives 1.1% (n = 380,000) | AID 624202, 2012; further: potency means the concentration at half of the fitted maximal effect; nearly all actives have a fitted effect of over 80% in size
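First, MCF7-BRCA1-FFLuc cells (2000/well) attach for 2 h; next, compounds are pin-added and incubated 48 h at 37 °C; finally, luciferase reagent is added and luminescence read after 15 min.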
Active calls of the source: *; ? = inconclusive; . = no result shown; [ ] = another dose, or the depositor's remark. Hits are enriched below; roughly 1.4% of the tested compounds scored in any of these assays. Unless noted, the call rests on the fitted dose curve; in most records, active means well fitted curve in the direction sought with a large enough effect; inconclusive means small, poorly fitted or top-dose-only effect, or another doubt; inactive means no such curve, though single readings can be large; an effect the other way counts as inactive or inconclusive.

SMILES	TCR activator	GLS inhibitor	TSHR antagonist	N370S GC mod	p53 reactivation	BRCA1 expr act
N/C(=N\OC(=O)Oc1ccccc1)c1cccc([N+](=O)[O-])c1	0.2%[46.1 µM]	26.4%	24.7	2.5%	-0.8%	-19.6%
COc1cc2nc(N3CCN(C)CC3)nc(NC3CCN(Cc4ccccc4)CC3)c2cc1OC	.	.	.	.	.	-38.9%
Cc1ccc(Cn2ccc(NC(=O)c3noc4c3CCCC4)n2)cc1	-3.9%	-6.0%	-10.6	2.1%	9.7%	5.62µM*
COc1ccccc1/C=C1\C=Cc2ccccc21	.	.	.	.	.	5.9%
N#CCCCS(=O)(=O)c1nc2ccccc2s1	.	.	.	-3.6%	.	.
CCc1ccccc1NC(=O)CSc1nc2n[nH]c(C)c2c(=N)n1-c1cccc(C)c1	.	-11.5%	.	.	.	.
CN1CCN(C(=O)/C=C\c2ccc(Cl)cc2)CC1	-2.7%[46.1 µM]	5.4%	-3.2	5.3%	-1.6%	53.7%
CC(=O)c1sc(NC(=O)c2ccccc2)nc1-c1ccccc1	4.4%	0.8%	23.6	-8.4%	5.4%	2.82µM*
Cn1c(=S)[nH]c2sc3c(c2c1=O)CCC(C(C)(C)C)C3 (stereo not drawn)	.	.	-5.4	-4.4%	20µM*	.
Cc1nc(-c2ccc(C)c(N3CCN(C(=O)Nc4cccc(Cl)c4C)CC3)c2)no1	.	4.0%	.	.	.	-6.7%
COC(=O)c1ccc(CC(=O)c2nc3ccccc3s2)cc1	-1.4%	-11.9%	-5.8	0.4%	?	44.7%
Brc1ccc(/C=C/C=N/Nc2nc3ccccc3s2)cc1	.	-4.6%	0.4	-7.2%	2.9%	8.91µM*
COc1ccc(NCc2nc3ccccc3n2C)cc1	.	-2.5%	-14.0	-3.8%	.	3.98µM*
CN(C)c1ccc(-c2nc3ccccn3c2Nc2ccc3c(c2)OCCO3)cc1	.	12.9%	.	.	.	.
CC1CCN(c2ccc(C(=O)NCCc3ccccc3)cn2)CC1	0.8%	8.8%	-13.1	8.8%	16.0%	?
Cc1ccc(C)c(Nc2nn3c(=O)c4ccc(C(=O)NCc5cccs5)cc4nc3s2)c1	.	-11.5%	.	.	.	.
CC(=Nc1ccccc1N)c1c(C)cc(=O)n(O)c1O	.	.	.	-1.7%	.	.
COc1ccc(C)cc1NC(=O)c1ccccc1NS(=O)(=O)c1ccc(Cl)s1	3.0%	8.0%	-76.3*	10.3%	-4.7%	-61.8%
CC[C@H](C)[C@H](NC(=O)[C@H](C)NC(=O)[C@H](CC(=O)O)NC(=O)[C@H](CO)NC(=O)[C@@H](N)Cc1cnc[nH]1)C(=O)N[C@@H](Cc1ccccc1)C(=O)N[C@H](C(=O)N[C@@H](CCC(N)=O)C(=O)N[C@@H](CCC(N)=O)C(=O)N[C@@H](Cc1ccc(O)cc1)C(=O)N[C@@H](CO)C(=O)N[C@@H](CCCCN)C(=O)N[C@@H](CC(C)C)C(=O)N[C@@H](CC(C)C)C(=O)N[C@@H](C)C(=O)N[C@@H](CCCCN)C(=O)N[C@@H](CC(C)C)C(=O)N[C@@H](C)C(=O)N[C@@H](CC(C)C)C(=O)N[C@@H](CCC(N)=O)C(=O)N[C@@H](CCCCN)C(=O)N[C@@H](Cc1ccc(O)cc1)C(=O)N[C@@H](CC(C)C)C(=O)N[C@@H](C)C(=O)N[C@@H](CO)C(=O)N[C@H](C(=O)N[C@@H](CC(C)C)C(=O)NCC(=O)N[C@@H](CO)C(=O)N[C@@H](CCCNC(=N)N)C(=O)N[C@H](C(=O)N[C@@H](CO)C(=O)N1CCC[C@H]1C(=O)N1CCC[C@H]1C(=O)N1CCC[C@H]1C(N)=O)[C@@H](C)O)[C@@H](C)CC)[C@@H](C)O	.	.	.	-2.0%	.	.
Cc1ccc(NC(CC(=O)c2ccccc2)c2ccc(F)cc2)cc1 (stereo not drawn)	-0.4%	7.4%	-2.9	11.6%	?	1.5%
Cc1ccnc(NC(=O)Nc2cccc(F)c2)n1	5.3%	-1.1%	12.5	?	6.0%	1µM*
Cc1ccccc1-c1csc(N)n1	1.6%	-0.1%	.	.	.	71.0%
C#CCOCCOCCOCCNc1nc(N2CCN(C(=O)CCCCCCCCCCNC(=O)Cn3cc(C[C@@H](C)O)nn3)CC2)nc(N2CCN(C(=O)CCCCCCCCCCNC(=O)[C@H](CCCCN)n3cc(C[C@@H](C)CC)nn3)CC2)n1	3.8%	?	45.0	22.4µM*	10.1%	-94.3%
CC1=CC(C)(C)NC(=S)N1c1cccc2cc(S(=O)(=O)O)ccc12	2.4%	11.2µM*	-3.8	1.8%	-4.1%	5.7%
Cc1ccc(/C=N/N2CCN(c3ccccc3)CC2)cc1	-3.8%	0.0%	13.4	4.5%	-12.6%	12.6µM*
NS(=O)(=O)c1cccc(NC(=O)CCSc2ccccc2Cl)c1	-3.4%[46.1 µM]	3.6%	2.7	-16.4%	?	10µM*
O=C(c1ccc2c(=O)n(CC3CCCO3)c(=S)[nH]c2c1)N1CCN(C(=O)c2ccco2)CC1 (stereo not drawn)	.	.	.	.	.	5.5%
C(/C=C/c1ccccc1)=N/N1CCN(c2ccccc2)CC1	-3.9%	3.2%	-7.3	7.5%	8.1%	7.94µM*
COc1ccc(N/N=C(\C#N)C(=N)N2CCCCC2)cc1	3.2%	2.8%	-1.0	-12.7%	11.2%	7.94µM*

Screening data: PubChem, National Center for Advancing Translational Sciences (NCATS)
